SW480 rerep = A quantitative high throughput screen for small molecules that induce DNA re-replication in SW480 colon adenocarcinoma cells; SW480 DNA re-replication, Hoechst DNA content imaging, 48 h; Potency, µM (titrated, usually from 46.1 µM), for inactives: top-dose re-replication activation, actives largely listed as activators; 340,000 tested, 1.8% active; AID 624297, 2012; also: % of control where 0% means no effect; nearly all actives have a fitted effect of over 55% in size
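250 cells/well; 23 nL cpd via pin tool; 48 hr, 37 C, 5% CO2; Hoechst 40 min; imager read of total nuclear intensity, ex 405/em 500-530 nm.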
HT1080-NT tox = qHTS for induction of synthetic lethality in tumor cells producing 2HG: qHTS for the HT-1080-NT fibrosarcoma cell line | HT-1080-NT fibrosarcoma viability, CellTiter-Glo ATP luminescence, 48 h | Potency, µM (doses to about 46.1 µM), for inactives: at the highest dose activity, negative = less viability, hits mostly cytotoxic | 360,000 tested, 1.6% active | AID 686970, 2013;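 also: NT is the 2HG producing partner of a matched IDH1 knockdown line; 0% = DMSO-treated cells and -100% = media-only wells without cells; nearly all actives have a fitted effect of over 55% in size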
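Viability of the 2HG-overproducing fibrosarcoma line after 48 hours of compound exposure at 37 degrees C was determined by luminescence with CellTiter-Glo, and concentration-effect curves were then fitted and categorized.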
KB-V1 MDR tox = qHTS assay for MDR1-selective chemotherapeutics: Primary screen using the drug-selected MDR subline cells KB-V1. 400,000 tested, 3.4% active. Potency, µM (top dose mostly 46.1 µM), most hits filed as cytotoxic. KB-V1 MDR cells viability, CellTiter-Glo, 72 h. AID 1347076, 2019; also: % is scaled to controls: 0 for no effect and ±100 for the full control effect; nearly all actives have a fitted effect of over 60% in size
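qHTS viability screen in drug-selected KB-V1 MDR cells: 72 h compound treatment at 37 degrees C, ATP luminescence end point.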
KB-3-1 tox = qHTS assay for MDR1-selective chemotherapeutics: Primary screen using the parental adenocarcinoma cell KB-3-1; KB-3-1 viability, CellTiter-Glo ATP luminescence, 72 h; 400,000 tested, 1.4% active; Potency, µM (titrated, usually from 46.1 µM), hits mostly cytotoxic; also: % is scaled to controls: 0 for no effect and ±100 for the full control effect; nearly all actives have a fitted effect of over 60% in size
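Cytotoxicity in the drug-sensitive parental line KB-3-1 was scored as loss of CellTiter-Glo luminescence following 72 h incubation with compound. Values come from curve fitting of normalized concentration-response data.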
MCF10A rerep = A quantitative high throughput screen for small molecules that induce DNA re-replication in MCF 10a normal breast cells; MCF 10A DNA re-replication, Hoechst nuclear intensity, 48 h; Potency, µM (doses to about 46.1 µM), for inactives: at the highest dose activity, positive = re-replication, actives largely listed as activators; 350,000 tested, 2.9% active; also: % of control where 0% means no effect; nearly all actives have a fitted effect of over 50% in size
HT1080 IDH1KD tx = qHTS for induction of synthetic lethality in tumor cells producing 2HG: qHTS for the HT-1080-IDH1KD cell line; Potency, µM (top dose mostly 46.1 µM), inactives show at the top dose activity, negative = toxicity, hits mostly cytotoxic; AID 686971, 2013; HT-1080 IDH1 knockdown viability, ATP luminescence, 48 h; 360,000 tested, 2% active;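 also: 0% = DMSO wells and -100% = cell-free medium wells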
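Luminescent ATP read-out (CellTiter-Glo, 10 min at room temperature) after 48 h compound exposure at 37 °C gave viability of IDH1-knockdown HT-1080 cells. Activity was normalised to DMSO and cell-free wells, then fitted as concentration-response curves.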
Starred values were filed as active, the others as inactive; [ ] = remark or other dose. Shown are actives, neighbours in structure and some others; about 8% of the full set was active somewhere. Calls follow the shape of the dose curve; as a rule, active = well fitted curve in the direction sought with a large enough effect; inconclusive = small, poorly fitted or top-dose-only effect, or another doubt; inactive = no such curve, though single readings can be large; an effect the other way counts as inactive or inconclusive. Potency is read from the fitted curve at half-maximal effect.

How did CCOC(=O)C1(Cc2ccc(OC)cc2)CCN(C(=O)c2ccc3[nH]ccc3c2)CC1 do in these assays?
SW480 rerep: inconclusive; HT1080-NT tox: 13µM*; KB-V1 MDR tox: inactive; KB-3-1 tox: inconclusive; MCF10A rerep: 12µM*; HT1080 IDH1KD tx: 26µM*

What do the screens show for `CCCCCCCCNC(=O)CCNC(=O)c1ccc(C(C)(C)C)cc1`?
SW480 rerep: 7%; HT1080-NT tox: -5%; KB-V1 MDR tox: 13µM*; KB-3-1 tox: inactive; MCF10A rerep: inconclusive; HT1080 IDH1KD tx: -6%

How did Cc1ccccc1Cn1ccc(NC(=O)c2cc3nc(-c4ccco4)cc(C(F)(F)F)n3n2)n1 do in these assays?
SW480 rerep: inconclusive; HT1080-NT tox: 5%; KB-V1 MDR tox: inactive; KB-3-1 tox: inactive; MCF10A rerep: 8.2µM*; HT1080 IDH1KD tx: 4%

What do the screens show for `Cc1ccc(NC(=O)c2ccccn2)c(Br)c1`?
SW480 rerep: -26%; HT1080-NT tox: -2%; KB-V1 MDR tox: inactive; KB-3-1 tox: inactive; MCF10A rerep: 4%; HT1080 IDH1KD tx: 1%

What do the screens show for `O=C(COC(=O)c1cccc(S(=O)(=O)NCc2ccccc2)c1)NCC1CCCO1` (stereo not given)?
SW480 rerep: -9%; HT1080-NT tox: 25%; KB-V1 MDR tox: inactive; KB-3-1 tox: inactive; MCF10A rerep: 9%; HT1080 IDH1KD tx: 7%

Results for C/C=C/c1ccc(OCc2cc(=O)n3cc(C)ccc3n2)c(OC)c1 ?
SW480 rerep: 1%; HT1080-NT tox: 7%; KB-V1 MDR tox: inactive; KB-3-1 tox: inactive; MCF10A rerep: 3%; HT1080 IDH1KD tx: 9%

What do the screens show for `Cc1ccccc1Cn1c(-c2cccs2)nc2ccccc21`?
KB-V1 MDR tox: inactive; KB-3-1 tox: inactive

What do the screens show for `BrC(=C\c1ccccc1)/C=N/Nc1nc2ccccc2[nH]1`?
SW480 rerep: inconclusive; HT1080-NT tox: -4%; KB-V1 MDR tox: inconclusive; KB-3-1 tox: inactive; MCF10A rerep: 8.2µM*; HT1080 IDH1KD tx: inconclusive

Results for Cc1ccc(NC(=O)CSc2nc3c(c(=O)[nH]2)CN(Cc2ccccc2)CC3)cc1Cl ?
KB-V1 MDR tox: inconclusive; KB-3-1 tox: inactive

Results for Nc1c(N=Nc2ccccc2F)c(=O)[nH]n1-c1ccccc1 ?
SW480 rerep: -2%[9.22 µM]; HT1080-NT tox: -14%; KB-V1 MDR tox: inactive; KB-3-1 tox: inactive; MCF10A rerep: 12%; HT1080 IDH1KD tx: -4%

Results for CN1CCN(c2ccc(NC(=O)c3ccc(-c4ccc(Cl)cc4)o3)cc2)CC1 ?
SW480 rerep: inconclusive; HT1080-NT tox: 5.8µM*; KB-V1 MDR tox: inconclusive; KB-3-1 tox: inconclusive; MCF10A rerep: 23µM*; HT1080 IDH1KD tx: 8.2µM*

What do the screens show for `CNC(=O)CSc1nc(N)c2c3c(sc2n1)CCC3`?
SW480 rerep: -14%; HT1080-NT tox: 11%; KB-V1 MDR tox: 21µM*; KB-3-1 tox: inactive; MCF10A rerep: inconclusive; HT1080 IDH1KD tx: -23%

How did COc1cc(/C=C/C(=O)O)ccc1O do in these assays?
SW480 rerep: inconclusive; HT1080-NT tox: -1%; KB-V1 MDR tox: inactive; KB-3-1 tox: inactive; MCF10A rerep: inconclusive; HT1080 IDH1KD tx: 5%

How did CC(OC(=O)/C(C#N)=C/c1ccc(N(C)C)cc1)C(=O)N(C)Cc1ccccc1 (stereo not given) do in these assays?
SW480 rerep: inconclusive; HT1080-NT tox: -1%; KB-V1 MDR tox: inactive; KB-3-1 tox: inactive; MCF10A rerep: 16µM*; HT1080 IDH1KD tx: -22%

Results for CCCNC(=O)C(Cc1cccc(Cl)c1)NC(=O)c1ccccc1 (stereo not given) ?
SW480 rerep: inconclusive; HT1080-NT tox: -8%; KB-V1 MDR tox: inactive; KB-3-1 tox: inactive; MCF10A rerep: -2%; HT1080 IDH1KD tx: -3%

Results for CCOc1ccc2c(c1)C(C)=CC(C)(C)N2S(=O)(=O)c1ccc(C)cc1 ?
SW480 rerep: 13µM*; HT1080-NT tox: 1.3µM*; KB-V1 MDR tox: 5.8µM*; KB-3-1 tox: 2.1µM*; MCF10A rerep: 23%; HT1080 IDH1KD tx: 1.8µM*

What do the screens show for `CCCc1cc(C(=O)N/N=C/c2ccc(CC)s2)c2ccccc2n1`?
SW480 rerep: 21µM*; HT1080-NT tox: inconclusive; KB-V1 MDR tox: 5.8µM*; KB-3-1 tox: inconclusive; MCF10A rerep: 7.3µM*; HT1080 IDH1KD tx: 3.7µM*

Results for CCS(=O)(=O)c1nc(S(=O)(=O)c2ccc(C)cc2)c(NCCCOC)s1 ?
KB-V1 MDR tox: inactive; KB-3-1 tox: inactive

How did O=c1ccc(S(=O)(=O)N2CCCC2)cn1Cc1nc(-c2ccc(F)cc2)no1 do in these assays?
SW480 rerep: 4%; HT1080-NT tox: 0%; KB-V1 MDR tox: inconclusive; KB-3-1 tox: inactive; MCF10A rerep: inconclusive; HT1080 IDH1KD tx: 0%

What do the screens show for `CCOC(=O)c1cc2c(=O)n3ccccc3nc2n(Cc2ccco2)c1=NC(=O)c1cc(C)cc(C)c1`?
KB-V1 MDR tox: inactive; KB-3-1 tox: inactive

Results for O=C(Nc1nnc(-c2ccncc2)s1)Oc1ccc2ccccc2c1 ?
KB-V1 MDR tox: inactive; KB-3-1 tox: inconclusive

How did S=C(Nc1ccc(Cl)cc1)Nc1ccc2c(c1)OCCO2 do in these assays?
SW480 rerep: 5.2µM*; HT1080-NT tox: 4%; KB-V1 MDR tox: inactive; KB-3-1 tox: inactive; MCF10A rerep: 11%; HT1080 IDH1KD tx: 0%

What do the screens show for `Cc1csc(C(C#N)C(=O)c2cc3ccccc3o2)n1` (stereo not given)?
SW480 rerep: 9%; HT1080-NT tox: inconclusive; KB-V1 MDR tox: 21µM*; KB-3-1 tox: inconclusive; MCF10A rerep: 19%; HT1080 IDH1KD tx: inconclusive

Results for C=CCn1c(CNc2ccccc2)nnc1SCC(=O)N/N=C/c1ccc(O)cc1O ?
SW480 rerep: 5%; HT1080-NT tox: inconclusive; KB-V1 MDR tox: inactive; KB-3-1 tox: inactive; MCF10A rerep: 16µM*; HT1080 IDH1KD tx: inconclusive

How did CCOc1ccc(-n2ccnc2SCC(=O)N2CCCc3ccccc32)cc1 do in these assays?
SW480 rerep: -1%; HT1080-NT tox: -5%; KB-V1 MDR tox: 12µM*; KB-3-1 tox: inactive; MCF10A rerep: -4%; HT1080 IDH1KD tx: -5%

Results for CC1=C(C(=O)Nc2ccccc2)C(c2cccc(Cl)c2)n2nc(SCC(=O)c3ccc(C)cc3)nc2N1 (stereo not given) ?
KB-V1 MDR tox: inactive; KB-3-1 tox: inactive
